Out of some 1,400 compounds screened, about 560 (40%) were called active. So high a share suggests a set chosen from earlier hits. The list shows a part of the results. A number with no mark means an inactive call.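 Rule for the calls: active = mean inhibition over duplicate tests at 10 µM above 50%; inactive = the rest.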
experiment: ASC/caspase-1 reporter retest in S. cerevisiae at one dose, specificity check for NALP1 project (AID 488857); details: S. cerevisiae ASC/Caspase-1, beta-galactosidase luminescence, 24 h; at 10 µM; active compounds read high

Row | Structure (SMILES) | inhibition
1 | O=c1[nH][nH]c(-c2ccccc2O)c1C(C[N+](=O)[O-])c1ccc(Cl)cc1Cl (stereo not given) | 42.1%
2 | CCOC(=O)C1=NN(C(=O)c2ccc(C)cc2)C(O)(c2ccc(Cl)cc2)C1 (stereo not given) | 50.6% (active)
3 | CC1CCCC(NC(=O)C2CCN(S(=O)(=O)N3CCCCC3)CC2)C1C (stereo not given) | 36.5%
4 | CC(C)(C)c1ccc(COn2c(=O)c(-c3ccco3)[n+]([O-])c3ccccc32)cc1 | 39.7%
5 | O=C(CN1CCN(c2ccccc2)CC1)Nc1ccc2c(c1)CCC2 | 21.1%
6 | CC(C)c1nc2sc3c(=O)[nH]cnc3c2c2c1CCC2 | 23.9%
7 | CCOc1ccc(S(=O)(=O)N2c3ccccc3CC2C)cc1 (stereo not given) | 52.7% (active)
8 | N/C(Cc1ccccc1)=N\OC(=O)c1cccc2ccccc12 | 51.2% (active)
9 | CCCCN(CC)S(=O)(=O)c1ccccc1 | 8.05%
10 | Clc1ccc(OCCN2CCCCC2)cc1Cl | 57.7% (active)
11 | Cc1c(C)c2cc(Cl)c(O)c(CN3CCCCC3)c2oc1=O | 35.6%
12 | Cc1ccc(C(=O)NCCCNc2ccc(C(F)(F)F)cc2[N+](=O)[O-])cc1 | 46.6%
13 | O=C1C=CC(=O)N1c1ccc(N2CCCCC2)cc1 | 68.2% (active)
14 | COc1ccc(CNCCC(c2ccc(F)cc2)c2ccc(OC)cc2)cc1 (stereo not given) | 61.4% (active)
15 | CC(C)NCCOCCOc1ccc(Cl)cc1Br | 39.3%
16 | COc1ccccc1C/C(N)=N/OC(=O)c1cccc([N+](=O)[O-])c1C | 41.5%
17 | N#CC(C#N)=C1C=CC=CN1/C(=C\c1ccccc1Cl)C(=O)c1ccccc1 | 17.6%
18 | CCCCCCCCCCCCCCCC[n+]1cccc(C(=O)N(CC)CC)c1 | 93.2% (active)
19 | O=C(CCNc1n[nH]c(=O)[nH]c1=O)N/N=C/c1ccc(C(F)(F)F)cc1 | 23.2%
20 | O=[N+]([O-])c1ccc(/C=N/NS(=O)(=O)c2ccc(Cl)cc2)o1 | 23.6%
21 | CC(=O)Nc1ccc2nc(CN3CCC(CO)(CCc4ccccc4)CC3)ccc2c1 | 36.4%
22 | Cc1cccc(N=C2NC(=O)/C(=C\c3cccs3)S2)c1 | 62.8% (active)
23 | CCCCNC(=O)Nc1nnc(-c2ccc(Cl)cc2)o1 | 54.4% (active)
24 | c1ccc(Nc2ccccn2)cc1 | 34.5%
25 | O=C(Nc1ccc(F)cc1)c1cccnc1N1CCCCC1 | 43.2%

Row | Structure (SMILES) | inhibition
26 | CCOc1ccc(NC(=O)c2cc3c(C)nc4ccccc4c3o2)cc1 | 33.2%
27 | COc1cc(C(=O)CCN2CCC(c3ccccc3)C2)cc(OC)c1OC (stereo not given) | 44.2%
28 | Cc1cccc(C)c1OCCNC(=O)CCC(=O)c1ccccc1 | 31.6%
29 | O=S(=O)(/N=C/c1c(O)ccc2ccccc12)c1cccs1 | 20.6%
30 | CCN(CC)S(=O)(=O)c1cccc(C(=O)N[C@H](C(=O)O)C(C)C)c1 | 45.6%
31 | Cc1sc(NC(=O)c2ccco2)nc1-c1ccccc1 | 79% (active)
32 | CC(C)(C)n1nc(-c2ccc(F)cc2)c2c(N)ncnc21 | 97.5% (active)
33 | Cc1nc2c(ccc3c2ccc2nc(C)sc23)s1 | 38.2%
34 | Cc1ccccc1Nc1cc(C)c2c(O)cccc2n1 | 77.8% (active)
35 | Cc1cc(C)c(NC(=O)/C(=C/c2ccccc2)c2ccccc2)c(C)c1 | 31.6%
36 | CNC(=S)N/N=C/c1cc(Br)cc(Br)c1O | 85.5% (active)
37 | O=C(CN(Cc1ccccc1)S(=O)(=O)c1ccc(S(=O)(=O)N2CCOCC2)cc1)Nc1ccccc1 | 36.3%
38 | COc1cc(CNC2CCCCCCC2)cc(Br)c1OCC#N | 32.9%
39 | CCOC(=O)n1c(=O)n(Cc2ccccc2)c2ccccc21 | 47.1%
40 | Cc1cccc(/C=N/n2c(-c3cc(-c4ccccc4)n[nH]3)n[nH]c2=S)c1 | 53.3% (active)
41 | Brc1ccc(C=Nc2ccc(Nc3ccccc3)cc2)s1 | 56.1% (active)
42 | CC(C)Oc1ccc(OCCNC2CCCC2)cc1 | 45.6%
43 | CN1CCN(C(=O)CSc2nc3c(c(=O)n(C)c(=O)n3C)n2C)CC1 | 31.1%
44 | O=C(NC1=NCCS1)c1ccc(Cl)s1 | 53% (active)
45 | O=C1CC(Sc2nnnn2-c2ccccc2)C(=O)N1c1cccc(Cl)c1 (stereo not given) | 47.4%
46 | COc1ccc(-c2nc3cnccn3c2Nc2ccc(C)cc2)cc1 | 37.3%
47 | CCCc1[nH]n(-c2nc3ccccc3s2)c(=O)c1C=NCC(C)C | 78% (active)
48 | CC(=O)C1=C(O)C(=O)N(CCC(=O)O)C1c1ccc(Cl)cc1Cl (stereo not given) | 35.7%
49 | O=C(/C=C\Nc1cccc(F)c1)c1cccs1 | 47.2%
50 | Cc1[nH]c2ccccc2c1C(=O)CSc1nc2ncc(Cl)cc2[nH]1 | 36.2%

Row | Structure (SMILES) | inhibition
51 | Oc1c(Cl)cc(Cl)c(Cl)c1Cc1c(O)c(Cl)cc(Cl)c1Cl | 98.4% (active)
52 | CC(C)C(=O)c1cc2c(cc1NC(=O)Nc1cccc3ccccc13)OCCO2 | 49.3%
53 | C=CCc1cc(Cl)ccc1OCCOCCNCCOC | 50.9% (active)
54 | Cc1cc(C)n(CCOc2ccc(Cl)cc2Cl)n1 | 56.7% (active)
55 | CC(C)C(C(=O)O)N1C(=O)/C(=C/c2cccn2C)SC1=S (stereo not given) | 56.4% (active)
56 | CC(=O)/C=C/n1c(=S)oc2ccccc21 | 23.2%
57 | O=C(CN1C(=O)C2C3C=CC(C3)C2C1=O)NCCc1ccccc1 (stereo not given) | 23.8%
58 | Oc1c(Br)cc(Br)cc1C=Nc1ccc2c(c1)OCO2 | 64.6% (active)
59 | COc1ccc(N(CCC#N)S(=O)(=O)c2ccc(Cl)cc2)cc1 | 26.1%
60 | Cc1cc(C(=O)COC(=O)c2ccc[nH]c2=O)c(C)n1-c1ccccc1 | 57.5% (active)
61 | Cc1ccc(C)c(NC(=O)c2ccc(OC(=O)c3ccco3)cc2)c1 | 35.5%
62 | Cc1nc(/N=C(\N)NC(=O)N2c3ccccc3Sc3ccccc32)nc2ccccc12 | 53.6% (active)
63 | CN(C)Cc1ccccc1COc1ccccc1 | 31.8%
64 | CCCCCCCCCCCCCCCCn1cc[n+](CC(C)=O)c1 | 80.2% (active)
65 | Clc1ccc(Cn2c(/C=C/c3ccco3)nc3ccccc32)cc1 | 46.5%
66 | CSc1sc(C(=O)N2CCc3ccccc32)cc1S(=O)(=O)C(C)C | 30%
67 | O=C1c2ccsc2SCCN1Cc1c(Cl)cccc1Cl | 56.2% (active)
68 | C=CCSc1nsc(NC(=O)Nc2ccc(F)cc2)n1 | 98.9% (active)
69 | O=C(c1cccc(F)c1)N1CCN(c2cc(N3CCCCC3)c(F)cc2[N+](=O)[O-])CC1 | 49.4%
70 | CCCOc1ccc(C(=O)NC(C)C(=O)O)cc1 (stereo not given) | 40.4%
71 | CCN(CC)c1ccc(/C=N/OC(C)C(=O)Nc2ccc(C)cc2)cc1 (stereo not given) | 53.4% (active)
72 | CC1=C(C(=O)Nc2ccc(Cl)cc2)C(c2ccco2)NC(=O)N1 (stereo not given) | 15.8%
73 | OC(CN1CCCCC1)Cn1c2ccc(Cl)cc2c2cc(Cl)ccc21 (stereo not given) | 49%
74 | CCCCCCNc1nc(NCc2ccco2)nc(OCC)n1 | 56.7% (active)
75 | COc1ccc(N2CCN(CC(=O)NC(=O)NCc3ccco3)CC2)cc1 | 33.3%

Row | Structure (SMILES) | inhibition
76 | CN(C)CCCN(C(=O)c1sc2ccccc2c1Cl)c1nc2ccc(F)cc2s1 | 55.7% (active)
77 | CN(Cc1ccccc1)C(=O)c1ccc([N+](=O)[O-])o1 | 41.7%
78 | CC(C)NC(=O)CSc1nc(-c2ccccc2)cs1 | 52% (active)
79 | CCOC(=O)C1C(=O)Oc2ccc3ccccc3c2C1C1CCOC1=O (stereo not given) | 32.4%
80 | CC1CC1C(=O)Nc1nc(-c2ccccc2)cs1 (stereo not given) | 68.5% (active)
81 | COCC(=O)OCC(=O)Nc1cc(C(C)(C)C)nn1-c1ccccc1 | 21.4%
82 | O=C(Nc1nc(-c2ccncc2)cs1)c1ccc(S(=O)(=O)N2CCOCC2)cc1 | 39.9%
83 | CCc1cc(OCCCCNCc2ccccc2)ccc1Cl | 44.5%
84 | CC1CCN(C(=O)/C=C/c2ccc(C(C)(C)C)cc2)CC1 | 63.4% (active)
85 | CC(C)CC(=O)N1CCN(c2ccc([N+](=O)[O-])cc2Cl)CC1 | 39.9%
86 | COc1ccc(/C=N/NC(=O)c2csc(-n3nc(C)cc3C(F)(F)F)n2)cc1 | 36.5%
87 | CCCNCC1COc2ccccc2O1 (stereo not given) | 37.9%
88 | COc1cccc(/C=N/NC(=O)CNC(=O)C2COc3ccccc3O2)c1O (stereo not given) | 42.9%
89 | c1ccc(-c2c[nH]c3[n+]2CCCCC3)cc1 | 52.4% (active)
90 | CCSc1nnc(-c2ccncc2)n1Cc1ccccc1 | 23.7%
91 | COc1ccc2oc(=Nc3ccccc3)c(-c3nc4ccccc4[nH]3)cc2c1 | 59.1% (active)
92 | C/C(=N\N(C)C)C1=C(O)c2ccccc2C1=O | 32.5%
93 | C/C(=N\NC(=O)c1c[nH]c2ccccc12)c1ccco1 | 40.6%
94 | COC(=O)C(Cc1ccccc1)NC(=O)COc1ccc(C(C)(C)C)cc1 (stereo not given) | 34.1%
95 | CNC(=O)C(NC(=O)c1ccccc1)=C(C)C | 38.2%
96 | CN(C)S(=O)(=O)c1ccc(N2CCCC2)c(C(=O)Nc2nc3ccccc3s2)c1 | 42.1%
97 | CCC(C)NCCOc1cccc(Br)c1 (stereo not given) | 39.6%
98 | COc1ccc(CC(C)N2CCN(Cc3ccccc3)CC2)c(OC)c1 (stereo not given) | 39.7%
99 | COc1ccc2cc(/C=N/O)c(Cl)nc2c1 | 55% (active)
100 | O=C(Cc1noc2ccccc12)Nc1ccc(Cl)cc1 | 61.3% (active)
